In PubChem BioAssay (Tox21):
Active and inactive are the calls of the source. Where a call stands in place of a potency, no number is given. Calls follow the shape of the dose curve; as a rule, active = well fitted activation curve with a large enough effect in the repeat runs; inconclusive = weak or mixed curves; inactive = flat fitted curve, though single readings scatter.

assay: A CellTox Green Cytotoxicity Assay to monitor cytotoxicity in HepG2 cells - 0 hour (AID 1224882); settings: CellTox Green fluorescence; series mostly up to 76.8 µM; also: nearly all actives have a fitted effect of over 35% in size
From the text: National Center for Advancing Translational Sciences [NCATS]
NIH Chemical Genomics Center [NCGC]
U.S. Environmental Protection Agency [EPA]
National Institutes of Environmental Health Sciences [NIEHS]
National Toxicology Program [NTP]
Cell-based models are critical for drug discovery. Determining the natural cytotoxic effects resulting from test compounds is an essential research activity. A CellTox Green Cytotoxicity Assay to monitor cytotoxicity in real time of continues cell culture during 40 hours of the compound treatment was used to screen Tox21 10K library compounds in HepG2 cells. CellTox Green Cytotoxicity Assay is a nonlytic, homogeneous, biofluorescent method to measure cytotoxicity in cell culture after experimental manipulation. The assay system uses a proprietary asymmetric cyanine dye that is excluded from viable cells but preferentially stains the dead cell's DNA. […] Viable cells produce no appreciable increases in fluorescence. Therefore, the fluorescence signal produced by the binding interaction with dead cell DNA is proportional to cytotoxicity.
The mixture of HepG2 cell suspension and reagents were dispensed at 600cells/6 ul/well in 1536-well tissue culture treated black solid bottom plates using a Multidrop dispenser. After the assay plates were incubated at a 37 C/5% CO2 incubator for 5 hours, 23 nL of compounds dissolved in DMSO, positive and negative controls was transferred to the assay plate by a pintool work station. The plates were incubated at 37 C for 40 hours. The fluorescence intensity were measured at 0h, 8h, 16h, 24h, 32h and 40h time points using ViewLux plate reader during compound treatment.

| SMILES | Potency |
| --- | --- |
| C=CCSSCC=C | inactive |
| CC(Cc1ccccc1)NCc1ccccc1Cl (stereo not given) | inactive |
| CN1C(=O)CN=C(c2ccccc2)c2cc([N+](=O)[O-])ccc21 | inactive |
| COCc1cnc(C2=NC(C)(C(C)C)C(=O)N2)c(C(=O)O)c1 (stereo not given) | inactive |
| CCC(C)(C)O | inactive |
| CCOP(=S)(OCC)Oc1ccc(S(C)=O)cc1 (stereo not given) | inactive |
| C=CCc1ccccc1O | inactive |
| [Cl-].[Cl-].[Hg+2] | inactive |
| CN(C)C(=O)Nc1cccc(OC(=O)NC(C)(C)C)c1 | inactive |
| CCOC(C(=O)OCCN(C)C)(c1ccccc1)c1ccccc1 | inactive |
| CCCC1CCCCN1 (stereo not given) | inactive |
| O=C(O)c1cc(Cl)ccc1Cl | inactive |
| CCCC[N+](CCCC)(CCCC)CCCC | inactive |
| OC[P+](CO)(CO)CO | inactive |
| C1CCNCC1 | inactive |
| Clc1ccc(Cl)c(Cl)c1 | inactive |
| N#CC(C#N)=C(C#N)C#N | inactive |
| Cc1nc(N(C)C)nc(OC(=O)N(C)C)c1C | inactive |
| O=P(OCC(Br)CBr)(OCC(Br)CBr)OCC(Br)CBr (stereo not given) | inactive |
| CCCCCCCCCCCC[N+](C)(C)CCOc1ccccc1 | inactive |

| SMILES | Potency |
| --- | --- |
| O=S(=O)(c1ccccc1)c1ccccc1 | inactive |
| OCCCl | inactive |
| COc1cc(CC(C)N)c(OC)cc1Br (stereo not given) | inactive |
| CCN(C(C)=O)c1cccc(-c2ccnc3c(C#N)cnn23)c1 | inactive |
| CCCCCBr | inactive |
| CCCCCCCCP(=O)(O)O | inactive |
| O=[N+]([O-])c1cc(Cl)c(Cl)cc1Cl | inactive |
| CCCCCCCCCCCCN(C)C | inactive |
| NC(=S)c1c(Cl)cccc1Cl | inactive |
| O=C(O)c1cc(I)cc(I)c1I | inactive |
| COc1ccc2c(c1OC)C(=O)O[C@H]2[C@@H]1c2cc3c(cc2CCN1C)OCO3 | inactive |
| CCCC[N+]1(C)[C@@H]2CC(OC(=O)[C@H](CO)c3ccccc3)C[C@H]1[C@@H]1O[C@@H]12 (stereo not given in full) | inactive |
| Nc1cccc2ccccc12 | inactive |
| O=C(O)C(F)(F)C(F)(F)C(F)(F)C(F)(F)C(F)(F)C(F)(F)C(F)(F)C(F)(F)F | inactive |
| O=C(Cc1ccccc1)OCCc1ccccc1 | inactive |
| Nc1ccccc1C(=O)OCC(O)CO (stereo not given) | inactive |
| CCC1(C2=NCCN2)Cc2ccccc2O1 (stereo not given) | inactive |
| Cc1ccccc1 | inactive |
| CC(C)(c1ccccc1)c1cc(-n2nc3ccccc3n2)c(O)c(C(C)(C)c2ccccc2)c1 | inactive |
| O=C(CCl)CCl | inactive |
